{
  "source": "ChEMBL document CHEMBL4513216",
  "about": "“Probing the Open Global Health Chemical Diversity Library for Multistage-Active Starting Points for Next-Generation Antimalarials” (ACS Infect Dis, 2020)",
  "note": "In all, about 69,000 compounds went through this assay and about 8,600 (12%) showed an effect of 50% or more. The list comes from a sample in which strong results are over-represented; it also holds similar structures and randomly drawn compounds.",
  "data": [
    {"system": "Plasmodium berghei", "assay": "Screen against P. berghei liver stage (PbLuc), transformed with Luciferase, at 10uM", "assay_type": "functional, HepG2", "conditions": "tested at 10 uM", "units": {"INHIBITION": "%"}, "values": [
      {"smiles": "COc1cc(N2CCCC3(CCN(c4cccnc4)C3=O)C2)ncn1", "note": "(centres undefined)", "INHIBITION": 84.7},
      {"smiles": "Cc1cccc(NC(=O)N2CCC(CO)(Nc3ccccc3)CC2)c1", "INHIBITION": -15.96},
      {"smiles": "CN(C)CC(=O)N1CCC2(CC1)Cc1ccccc1CN(C)C2=O", "INHIBITION": 18.6},
      {"smiles": "c1cc(CNCC2CNc3ccnn3C2)cc(OC2CCCCC2)n1", "note": "(centres undefined)", "INHIBITION": 40.2},
      {"smiles": "Cc1nc(N2CCCC2)nc2c1CCN(C(=O)CN(C)C)CC2", "INHIBITION": 20.1},
      {"smiles": "COc1ccc(C)cc1-c1csc(N)c1C#N", "INHIBITION": 1.86},
      {"smiles": "CCN1CCOCC12CCN(c1nccs1)CC2", "INHIBITION": 54.8},
      {"smiles": "CC1CCCN(Cc2csc(-c3ncccn3)n2)CC1", "note": "(centres undefined)", "INHIBITION": 80.8},
      {"smiles": "Cc1ccc(-c2nc(CNCC3CN(C)CCO3)co2)cc1", "note": "(centres undefined)", "INHIBITION": -12.2},
      {"smiles": "CCC(CO)NCc1ccc(-c2ccccc2)o1", "note": "(centres undefined)", "INHIBITION": 50.8},
      {"smiles": "CCCNC(=O)c1cc(C(C)C)nc(N2CCCCC2)n1", "INHIBITION": 44.9},
      {"smiles": "Cc1nn(C)cc1-c1cc(C(F)F)nc2sc(C(N)=O)c(N)c12", "INHIBITION": 1.86},
      {"smiles": "C[C@H](c1ccc(Cl)cc1)n1c(C2CC2)n[nH]c1=O", "INHIBITION": 24.4},
      {"smiles": "Cc1ccc(C(CNCc2c[nH]nc2C)N(C)C)cc1", "note": "(centres undefined)", "INHIBITION": -4.33},
      {"smiles": "NCC1CN(C(=O)c2cccc(-n3cccn3)c2)CCO1", "note": "(centres undefined)", "INHIBITION": 40.5},
      {"smiles": "COc1ccc(C2c3c(n[nH]c3C)N=C3COC(=O)C32)cc1OC", "note": "(centres undefined)", "INHIBITION": -2.37},
      {"smiles": "Cn1cc(CN2CCCC(c3nccnc3-c3cccc(F)c3)C2)cn1", "note": "(centres undefined)", "INHIBITION": 9.05},
      {"smiles": "CN(CC(=O)N(C)C1CCCCC1)Cc1nc2ccccc2c(=O)[nH]1", "INHIBITION": 44.7},
      {"smiles": "O=C(Nc1cccc(N2CCCC2)c1)N[C@H](CCO)c1ccccc1", "INHIBITION": 19.8},
      {"smiles": "Cc1ccc(-c2nc(CN3CCCC(Cn4cncn4)C3)no2)cc1", "note": "(centres undefined)", "INHIBITION": -28.3},
      {"smiles": "CN(C)CC1CN(C(=O)NCc2ccccc2)Cc2nccn2C1", "note": "(centres undefined)", "INHIBITION": 13.5},
      {"smiles": "c1cnn(-c2ccc(CCNC3CCN(C4CC4)C3)cc2)c1", "note": "(centres undefined)", "INHIBITION": 14.2},
      {"smiles": "Cc1ccc(CNC(C)c2nnc3n2CCCC3)o1", "note": "(centres undefined)", "INHIBITION": -4.48},
      {"smiles": "Cn1ncc2c(NC3CCC3)nc(-c3ccncc3)nc21", "INHIBITION": 33.7},
      {"smiles": "CC(C)(O)CN1CCN(C(=O)c2sccc2C#N)CC1", "INHIBITION": 54.4},
      {"smiles": "Cc1c(C)n(-c2ccccn2)c2nc3c(c(N)c12)CCCCC3", "INHIBITION": 32.2},
      {"smiles": "Cn1nccc1NC(=O)CN1CCc2sccc2C1", "INHIBITION": 18.6},
      {"smiles": "Cc1cnc(C)c(-c2cccc(-c3ccn(CCN4CCCC4)n3)c2)n1", "INHIBITION": 55.6},
      {"smiles": "c1ccc2c(c1)CCN(c1nc(-c3ccncc3)nc3c1CCNC3)C2", "INHIBITION": 58},
      {"smiles": "CS(=O)(=O)NC[C@]12COC[C@H]1CN(C(=O)CC1CCCC1)C2", "INHIBITION": 14},
      {"smiles": "Cc1[nH]ccc1C(=O)N1CCOCC12CCCC2", "INHIBITION": 19.3},
      {"smiles": "Cn1ccc(CN2CCC3(CC2)CC(Nc2ccccn2)CO3)n1", "note": "(centres undefined)", "INHIBITION": 37.9},
      {"smiles": "Cc1ccc(NS(=O)(=O)c2cnn(Cc3ccccc3)c2)c(C(=O)O)c1", "INHIBITION": 51.6},
      {"smiles": "Cc1cc(CN2CCC(C3Nc4ccccc4S(=O)(=O)N3)CC2)oc1C", "note": "(centres undefined)", "INHIBITION": 32.8},
      {"smiles": "CCN(CC)CCCNCc1cc2cccc(C)c2[nH]c1=O", "INHIBITION": -36.4},
      {"smiles": "Cc1ccc(CNC(=O)CN(C)CC2CCN(CCO)CC2)s1", "INHIBITION": 53.8},
      {"smiles": "O=C(C[C@@H]1COC[C@H]2CN(C(=O)c3cccnc3)C[C@@H]12)N1CCOCC1", "INHIBITION": -81.1},
      {"smiles": "CCc1cc(N2CCC(N3CCSCC3)CC2)n2nccc2n1", "INHIBITION": 35},
      {"smiles": "COC(=O)N1CC[C@@]2(O)CCCC[C@H]2[C@@H]1c1ccc2c(c1)OCO2", "INHIBITION": 42.3},
      {"smiles": "COc1cccc(OCC2CCCN(Cc3ccncc3)C2)c1", "note": "(centres undefined)", "INHIBITION": 1.74},
      {"smiles": "COCCCS(=O)(=O)N1CCN(c2cccc(O)c2)CC1", "INHIBITION": 14.6},
      {"smiles": "CN(Cc1cc(C[C@@H]2C[C@H](N)C2(C)C)no1)c1ccccc1", "INHIBITION": 54.3},
      {"smiles": "Cn1cc(CN2CCC3(CC2)NC(=O)CC3c2ccncc2)cn1", "note": "(centres undefined)", "INHIBITION": 14.6},
      {"smiles": "O=C(CN1CCC(c2ccccc2)C1)NC(=O)NCC(F)(F)F", "note": "(centres undefined)", "INHIBITION": 36.65},
      {"smiles": "N#Cc1ccc(N2CCC(OCCc3ccccc3)CC2)nc1", "INHIBITION": 45.5},
      {"smiles": "NC(C(=O)N1CCSc2ccccc2C1)c1ccccc1", "note": "(centres undefined)", "INHIBITION": -22.1},
      {"smiles": "CC(C)(C)OC(=O)N1CC(=O)N(Cc2ccco2)CC(O)C1", "note": "(centres undefined)", "INHIBITION": 29.8},
      {"smiles": "COc1ncccc1C(=O)NCCn1cnc(C)cc1=O", "INHIBITION": -70.7},
      {"smiles": "CNC(=O)[C@@H]1CCO[C@@H]2CCN(C3CCOCC3)C[C@@H]21", "INHIBITION": -46.9},
      {"smiles": "Oc1ccc(Cl)cc1CNCc1ccccc1C(F)(F)F", "INHIBITION": 16.6},
      {"smiles": "CC(C)[C@@H]1CN(Cc2c[nH]nc2-c2ccc(F)cc2)C[C@H]1NS(C)(=O)=O", "INHIBITION": -5.22},
      {"smiles": "Cc1noc(C(C)C)c1C(=O)NCCCN1CCNCC1", "INHIBITION": -18},
      {"smiles": "CCCc1cc(N2CCCC2Cn2nc(C)cc2C)n2ncnc2n1", "note": "(centres undefined)", "INHIBITION": -48.1},
      {"smiles": "FC(F)Oc1ccccc1CN1CCCC(c2nccn2CC2CC2)C1", "note": "(centres undefined)", "INHIBITION": 74.5}
    ]}
  ]
}
